Measured values reported in PubChem BioAssay AID1942 (Johns Hopkins Ion Channel Center, 2009).
Screen size: about 2,400 compounds; about 580 (24%) were called active. A selection follows. Unmarked numbers belong to inactive results.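 Rule for the calls: active = activity change at or above the mean plus 3 SD of buffer wells without dofetilide, per plate; inactive = the rest.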

target: Potassium voltage-gated channel subfamily KQT member 2 (Rattus norvegicus) (UniProt O88943); test: rat KCNQ2 channel activation by compounds alone, confirmation, counter-screen for hERG block protector project, cell-based, CHO, FluxOR thallium flux (AID 1942); conditions: CHO-KCNQ2 cells, FluxOR thallium flux fluorescence; at 10 µM; hits give high values;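 note: normalized value minus buffer-control mean plus three SD of buffer wells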
Sequence (O88943 whole entry, looked up): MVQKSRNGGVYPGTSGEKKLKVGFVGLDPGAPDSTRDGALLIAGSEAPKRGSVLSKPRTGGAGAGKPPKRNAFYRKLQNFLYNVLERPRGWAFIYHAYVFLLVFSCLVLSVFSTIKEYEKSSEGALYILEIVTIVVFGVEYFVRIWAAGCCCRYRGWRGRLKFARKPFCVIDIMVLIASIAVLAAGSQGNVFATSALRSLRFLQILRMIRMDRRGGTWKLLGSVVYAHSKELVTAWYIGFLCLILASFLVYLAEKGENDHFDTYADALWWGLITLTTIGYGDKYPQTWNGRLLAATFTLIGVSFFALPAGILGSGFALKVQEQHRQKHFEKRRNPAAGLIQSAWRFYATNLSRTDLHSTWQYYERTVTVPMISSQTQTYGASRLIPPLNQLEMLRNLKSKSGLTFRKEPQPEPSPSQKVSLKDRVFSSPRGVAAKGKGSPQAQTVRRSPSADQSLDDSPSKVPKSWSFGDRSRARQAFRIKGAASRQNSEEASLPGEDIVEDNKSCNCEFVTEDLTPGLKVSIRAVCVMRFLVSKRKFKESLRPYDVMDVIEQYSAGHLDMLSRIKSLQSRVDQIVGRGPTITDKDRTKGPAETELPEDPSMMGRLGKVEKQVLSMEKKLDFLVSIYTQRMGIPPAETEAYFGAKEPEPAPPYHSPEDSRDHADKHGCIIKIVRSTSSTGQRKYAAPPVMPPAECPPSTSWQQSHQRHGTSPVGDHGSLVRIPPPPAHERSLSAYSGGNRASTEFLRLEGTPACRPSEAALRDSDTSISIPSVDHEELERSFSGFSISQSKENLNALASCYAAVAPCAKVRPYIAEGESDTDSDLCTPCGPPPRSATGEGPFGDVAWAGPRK

Structure (SMILES)	activity change, less the hit threshold
CCOc1nc(-c2ccccc2)ccc1-c1noc(COC)n1	-13.5%
CCC(=O)Nc1cc(-c2nnc(OC)c3ccccc23)ccc1N1CCOCC1	-7.7%
COc1cccc(N=Nc2ccc(O)c3ncccc23)c1	-7.4%
COc1cccc(N2CCN(CC(=O)NC(=O)NCc3ccco3)CC2)c1	-11.4%
COc1ccc(NS(=O)(=O)c2ccc3ccccc3c2)c2ncccc12	-12.6%
COc1ccc(CCNC(=O)c2cc3ccccc3oc2=O)cc1	-29%
O=C1CC(C(=O)N2CCOCC2)C2(CCCCC2)O1 (configuration not stated)	-22.9%
CCCCn1c(=S)[nH]c2ccccc2c1=O	3.1% (active)
O=C(CNC(=O)c1ccccc1)NCc1ccc(Cl)cc1	-10.7%
N#Cc1ccccc1OCCN1C(=O)c2ccccc2C1=O	-7.5%
NC(=O)CC1NC(=O)c2ccccc21 (configuration not stated)	-13.3%
S=c1[nH]cc(Cc2ccccc2)s1	1.4% (active)
Cc1sc2ncnc(SCC(=O)c3ccc(O)cc3O)c2c1C	2.9% (active)
O=C1CC(N2CCN(c3ccccc3Cl)CC2)C(=O)N1c1ccc(F)cc1 (configuration not stated)	-9.2%
Cc1nnc(N2C(=O)C(=O)/C(=C(\O)c3ccc4c(c3)CC(C)O4)C2c2ccccc2)s1 (configuration not stated)	-7.2%
O=C(NC(=S)N1CCN(Cc2ccc3c(c2)OCO3)CC1)c1ccc(Cl)cc1	36.3% (active)
O=C(/C=C/Nc1ccccc1)C(F)(F)F	-19.8%
CC(C)CSC1=NSC2=NC(=O)/C(=C\c3ccccc3)C(=N)N12	1.1% (active)
CC1Cc2ccccc2N1C(=S)NC(=O)c1ccco1 (configuration not stated)	-3.3%
CCOC(=O)c1sc2nc(Cc3ccc(Cl)cc3)[nH]c(=S)c2c1C	-4.8%
Cc1cc(C)cc(N(C(=O)c2cc3ccccc3oc2=O)C2C=CS(=O)(=O)C2)c1 (configuration not stated)	-12.7%

Structure (SMILES)	activity change, less the hit threshold
O=C(Cn1c(=O)oc2ccccc21)Nc1ccc(F)c(F)c1	-17.1%
Cc1ccc(C(=O)Sc2cccccc2=O)cc1	78.4% (active)
O=C1N2CCSC2=NC1(NS(=O)(=O)c1ccccc1)C(F)(F)F (configuration not stated)	-12%
COc1ccc(Cc2c(O)nc(SCC(=O)NC(C)(C)C)[nH]c2=O)cc1	-19.2%
CC1(C)CC2CC(C)(CN2C(=S)NC(=O)c2ccccc2Cl)C1 (configuration not stated)	23.3% (active)
O=C(c1ccc(Cl)c(S(=O)(=O)N2CCCC2)c1)N1CCN(c2ccccc2F)CC1	-7.1%
c1cnc2c(Oc3ncnc4sccc34)cccc2c1	-17%
Nn1c(SCC(=O)Nc2ccccc2F)nnc1C1CCCCC1	-10.5%
Cc1ccc(OCC(=O)Nn2cnc3ccccc32)cc1	-12.3%
COc1cc(OC)cc(C(=O)OCC(=O)N(C)c2ccccc2)c1	-28%
CC1Cc2cc(S(=O)(=O)NCc3ccccc3)ccc2N1C(=O)C1CCC1 (configuration not stated)	-20.4%
Cc1cc(C)c(S(=O)(=O)NCc2ccccn2)c(C)c1	-18.8%
CN1CCN(c2ccc(NC(=O)c3ccc(Br)o3)cc2)CC1	-6.3%
Cc1cccc(NC(=O)CCNC(=O)c2ccco2)c1C	-12.3%
COc1ccc(S(=O)(=O)n2nc(C)c(S(=O)(=O)N3CCOCC3)c2C)cc1OC	-19%
O=[N+]([O-])c1cc(F)c2cccnc2c1O	6.4% (active)
COc1ccc(C(=O)N(CN2CCCC2=O)c2ccc(C)cc2)cc1	-3.9%
CCc1ccc2c(c1)c(N=NC1=NC(=O)CS1)c(O)n2CC	26.5% (active)
CC(=O)c1cccc(NC(=O)NCc2cccs2)c1	-14.9%
CCOc1ccc(N)c(SSc2cc(OCC)ccc2N)c1	-17%
O=C(CN1CCCCCCC1)Nc1cccc(Cl)c1Cl	-20.9%

Structure (SMILES)	activity change, less the hit threshold
CC(NC(=S)NC1CCCCC1)c1ccccc1 (configuration not stated)	6.9% (active)
O=C(COc1ccccc1[N+](=O)[O-])Nc1cc(Cl)ccc1C(=O)O	-11.3%
CCC(NS(=O)(=O)c1cn(C)nc1C)c1ccccc1 (configuration not stated)	-7.9%
COc1cc(OC)cc(-c2nc3ccccc3c(=O)n2OC(=O)c2ccc(Br)cc2)c1	-12.9%
COc1ccc(NC(=O)C(=O)NNC(=O)COc2ccc(OC)cc2)cc1	-24.3%
CCOc1ccc(NC(=S)NC(=O)c2ccco2)cc1	8% (active)
C=CCn1c(=S)[nH]c2sc3c(c2c1=O)CCCC3	46.1% (active)
C=CCNC(=S)Nc1nc2c(cc1C(=O)OCC)CCCC2	1.1% (active)
O=C(CN1CCN(c2ccc(Cl)cc2)CC1)Nc1ccc(F)cc1	-21.6%
O=C(N/C(=C/c1ccc2c(c1)OCO2)C(=O)N1CCOCC1)c1cccs1	-18.2%
COc1ccc(C(=O)CC(=O)C(=O)Nc2ccccc2Cl)cc1	44.4% (active)
CC(C)(C)n1nnnc1C(c1cccs1)N1CCN(Cc2ccccc2)CC1 (configuration not stated)	-11.7%
c1ccc(SSc2ccccn2)nc1	-14%
Cc1ccc(C2c3c(-c4ccccc4O)n[nH]c3C(=O)N2Cc2ccncc2)cc1 (configuration not stated)	-18.8%
CC12CCC(C(=O)OC3CCCCC3)(OC1=O)C2(C)C (configuration not stated)	-26.6%
O=C(N/N=C/c1ccc(-c2ccccc2)o1)c1ccccc1O	-5.7%
CCCOc1ccc(C2NC(=S)NC(c3ccccc3)=C2C(=O)Nc2ccc(C)cc2)cc1OC (configuration not stated)	-6.2%
CCc1ccc2nc(NC(=O)c3cc(C)on3)sc2c1	-6.5%
C/C(=N\NC(N)=S)c1cccnc1	-17.7%
COC(=O)c1ccc(NC(=S)NC(=O)c2cc(-c3ccccc3)nc3ccccc23)cc1	1.1% (active)
